Only a selection was taken, and hits are over-represented in it overall.
Pf Dd2 growth: inhibitors of Plasmodium falciparum Dd2 growth. P. falciparum Dd2 growth, SYBR Green, 72 h. Potency, µM (series often up to 28.9 µM), most hits filed as inhibitors. actives 4.3% (n = 120,000); active means well fitted inhibition curve with a large enough effect; further: nearly all actives have a fitted effect of over 65% in size
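Readout: SYBR Green fluorescence, 485 nm excitation, 535 nm emission, after ~16 h lysis at 37C. Before that, Dd2-infected red cells (2.5% hematocrit) grew 72 h with compound, 29 uM top final concentration.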
A number is an active result; n = inactive; [ ] = dose if it differs, or a comment.

SMILES	Pf Dd2 growth
COc1ccccc1NC(=O)Cn1cnc2c(nc3n2CCCCC3)c1=O	n
Cc1ccc(NC(=O)N2CC(C(=O)N(C)C)C3(CCOCC3)C2)cc1Cl (stereo not drawn)	n
CCOc1ccc(CN2CCCC(CCC(=O)Nc3ccccc3F)C2)cc1CO (stereo not drawn)	n
N#CC1=C(N)N(c2cccc(Cl)c2)C2=C(C(=O)CCC2)C1c1cc(CN2CCOCC2)cs1 (stereo not drawn)	10µM
CCC1Oc2ccc(NC(=O)c3c(F)cccc3F)cc2CN(Cc2ccc3c(c2)OCO3)C1=O (stereo not drawn)	n
O=S(=O)(c1ccc(Cl)cc1)N1CCOC[C@H](Oc2ccc(C(F)(F)F)cc2)C1	n
Cc1nn2c(c1-c1ccccc1-c1ccccc1)N(C(=O)c1cccnc1)CCC2	n
COc1ccc(C(CNC(=O)c2ccc(F)cc2)N2CCCC2)cc1 (stereo not drawn)	n
COCCN(CCOC)S(=O)(=O)c1ccc(C(=O)Nc2sc3c(c2C(=O)OC)CCN(C)C3)cc1	11µM
N#Cc1ccc(CN2CCCOCCNC(=O)CC2)cc1	n
COc1ccc(Cn2c(CCC(=O)Nc3ccc(C)cc3)nc3cccnc32)cc1	10µM
COCCN1CCCC(c2[nH]ccc2C(=O)N2CCSCC2)C1 (stereo not drawn)	n
COc1ccc(C(=O)/C=C/c2cn(CC(O)CN3CCc4ccccc43)c3ccccc23)cc1 (stereo not drawn)	n
CC(C)c1nc2cc(NC(=O)C[C@H]3NC(=O)c4ccccc4NC3=O)ccc2n1C	n
Cc1oc2c(c1C(=O)N1CCOCC1)CN(C(=O)c1ccncc1)CC2	n
CCn1ncc(C(=O)N2C[C@@H](COc3ccccc3)[C@H](C(N)=O)C2)c1C	n
O=C(c1ccccc1)N1CCC2(CC1)C(=NC1CCCC1)NC(=O)N2c1cc(F)cc(F)c1	n
Cc1cc(C)n(CC(=O)N2CCc3nn(C)c(=O)n3CC2)n1	n
COc1cc2c(cc1OC)C(COc1ccc3c(C)cc(=O)oc3c1)N(C(=O)c1cccc(C)c1)CC2 (stereo not drawn)	5µM
Cc1ccccc1NC(=O)c1ccc2c(c1)c(C)c(C)n2Cc1ccccc1	n
Cn1cccc1-c1nc(-c2nnn3c2COC(c2ccccc2Cl)C3)no1 (stereo not drawn)	n
Cn1cnc2cc(-c3cccc4[nH]ccc34)cc(C(=O)NCc3cccnc3)c21	n
COc1ccc(-c2cc(-c3ccc(N4CCOCC4)nc3)cn3cncc23)cc1	0.794µM
Cc1cccc(CCCNC(=O)C2CC(=O)N(Cc3cccnc3)C2)c1 (stereo not drawn)	n
COc1ccc(C(=O)N2CCOC3(CCN([S+](C)(=O)[O-])CC3)C2)cc1	n
SMILES	Pf Dd2 growth
CCCOc1nccnc1NC1CCN(C(=O)NCc2ccco2)CC1	n[5.79 µM]
CC1=C[C@@H](CNCCN(C)C)[C@H](C(C)C)C[C@H]1Cc1nnc(-c2ccc(C)cc2)o1	2.2µM
O=C(CN1CC2CC(C1)[C@H]1CCCC(=O)N1C2)N1CCN(c2ccccc2F)CC1 (stereo partly drawn)	n
Cc1cc(C)cc(-n2c(SCC(=O)Nc3nnc(C)s3)nc3c([nH]c4ccccc43)c2=O)c1	n
O=C(CN1CCCCCC1)N1CC(Oc2ccccc2-c2nc(C3CC3)no2)C1	11µM
CCN(C(=O)CN1C(=O)NC2(CCS(=O)(=O)CC2)C1=O)c1ccccc1	n
COc1ccccc1CCC(=O)N1CCC2(CC1)NC(=O)N(c1cccc(F)c1)N2	n
CN(Cc1ccc(F)cc1)c1ccc2ncc(Nc3ccc4c(c3)OCO4)n2n1	n
Cn1cc(C(=O)N2CCC(c3noc(-c4ccccc4)n3)C2)cn1 (stereo not drawn)	n[5.79 µM]
COCCNC(=O)C[C@@H]1C[C@H]2O[C@H](CNC(=O)N3CCOCC3)[C@@H](O)[C@H]2O1	n
O=C(NCc1cc(F)cc(F)c1)c1nnn2c1COC(c1ccc(Br)cc1)C2 (stereo not drawn)	n
CCN1C(=O)CCC2(C(=O)Nc3ccc(C)cc3)CCCC=C12 (stereo not drawn)	n
Cc1ccc(Cn2c(C3CCN(C(=O)c4ccc(C)s4)CC3)n[nH]c2=O)cc1	11µM
N#Cc1ccc(CN2CC(CNC(=O)Nc3ccccc3)C3(C2)CN(c2ccccc2)C3)cc1 (stereo not drawn)	n
CCOCCc1nnc(NC(=O)C(=O)c2cc(C)n(-c3ccc(C)cc3C)c2C)s1	n
Cc1ccc(N2C(=O)N(Cc3cc(=O)n4ccccc4n3)c3ccccc3S2(=O)=O)cc1Cl	10µM
Cc1ccn(CC(=O)N2CC(F)(F)C[C@H]2c2nc(C3CC3)no2)n1	n
Cc1[nH]cnc1CN1CCN(C2CCCC2)CC(C(=O)O)C1 (stereo not drawn)	n
COc1ccc(C(=O)N2CCCC3(C2)C(=NC2CCCCC2)NC(=O)N3c2cccc(OC)c2)cc1 (stereo not drawn)	n
CC(C)c1ccc(S(=O)(=O)c2nnn3c2nc(N2CCOCC2)c2ccccc23)cc1	n
CN(C)c1nc(-c2ccncc2)nc2c1CCN(C(=O)c1[nH]ncc1Cl)C2	n
CCOCCCNC(=O)c1cc2c(-c3ccc(OC)c(OC)c3)nn(C)c2s1	n
Cc1nnc(C2CCCCCN2S(=O)(=O)c2cccnc2)o1 (stereo not drawn)	n
O=C(O)c1[nH]ncc1CN1CCc2[nH]nc(-c3ccc(-c4ccccc4)cc3)c2C1	n

Screens: PubChem, National Center for Advancing Translational Sciences (NCATS)
